Source: PubChem BioAssay AID2676 (National Center for Advancing Translational Sciences (NCATS), 2010)
Screen size: about 370,000 compounds; about 1,100 (0.3%) were called active. Inconclusive results (about 1%) are left out. The call rests on the fitted dose curve; in most records, active means well fitted activation curve with a large enough effect; inconclusive means small, poorly fitted or top-dose-only effect; inactive means flat fitted curve, though single readings scatter. Only a selection was taken, and actives are over-represented in it overall.

Molecular target: Relaxin receptor 1 (Homo sapiens) (UniProt Q9HBX9)
Assay: qHTS Assay for Agonists of the Relaxin Receptor RXFP1; further: nearly all actives have a fitted effect of over 60% in size
Conditions: HEK293T-RXFP1 cAMP TR-FRET, 30 min; series mostly up to 57.5 µM
Source text: NIH Chemical Genomics Center [NCGC] NIH Molecular Libraries Probe Production Centers Network [MLPCN] MLPCN Grant: R03 MH085705-01A1 Assay Submitter (PI): Alexander Agoulnik NCGC Assay Overview: The relaxin hormone is involved in the variety of biological functions in normal tissues and diseases. The role of relaxin is well-established in female reproduction and parturition, mammary gland and endometrial development, maintenance of myometrial quiescence during pregnancy. Relaxin signaling through its G protein-coupled receptor (GPCR) RXFP1 results in ECM remodeling through regulation of collagen deposition, cell invasiveness, proliferation and overall tissue homeostasis. […] Recombinant human relaxin (rhRlx) is currently being tested in clinical trials as a protective agent in congestive heart failure, in treating severe preeclampsia, and as an anti-fibrotic agent in systemic sclerosis. Upon relaxin binding RXFP1 activation leads to the activation of adenylate cyclase (AC) via Gs. cAMP will activate PKA, which phosphorylates many signaling proteins. Thus, detection of cAMP increase is an easy and reliable indication of relaxin receptor activation. To screen for agonists of the relaxin receptor, a HEK293T cell line stably transfected with RXFP1 was used. RXFP1 activation was assayed by changes in cAMP levels as detected with a time-resolved fluorescence energy transfer (TR-FRET) cAMP detection kit.
NCGC Assay Protocol Summary: This is a cell-based assay for cAMP second messenger response to screen for agonists of the RXFP1 receptor. The assay was conducted in the presence of a PDE4 inhibitor (Ro 20174). The cells were lysed and the cAMP levels were measured with a TR-FRET cAMP kit. Presence of cAMP in the cell lysate disrupts binding between the cryptate-labeled anti-cAMP and d2-labeled cAMP pair, leading to a decrease in the TR-FRET signal. Data were normalized to the controls for basal activity (buffer only) and 100% activity (29 nM porcine relaxin). The EC50 values were determined from concentration-response data modeled with the standard Hill equation 1536-well assay protocol for the HEK293 RXFP1 cAMP assay: (1) Add 3 ul HEK293 RXFP1 cell culture. 2000 cells/well in DMEM/F12, 10% FBS, 1x Pen/Strep (dispensed offline with MultiDrop Combi). (2) Incubate 16-24 hr at 37C, 5% CO2. (3) Add 1 ul 400uM Ro20174 in DPBS, 0.05% BSA, 0.005% Tween 20. (3) Add 23 nl compounds in DMSO solution. Final concentration was 0.5 - 58 uM. (4) Incubate 30 min at 37C, 5% CO2. (5) Add 1 ul cAMP-d2 in lysis buffer (HTRF cAMP HiRange kit, CisBio). (6) Add 1 ul anti-cAMP antibody-cryptate in lysis buffer (HTRF cAMP HiRange kit, CisBio). (7) Incubate 30 min at room temperature. (6) Detect the assay plate in a ViewLux plate reader (PerkinElmer) with Ex=320 nm, Em1=615 nm and Em2=665 nm. Keywords: relaxin, RXFP1, RXFP2, G-protein coupled receptor, cAMP, agonist, high throughput screening, MLSMR, MLSCN, NIH Roadmap, qHTS and NCGC

Relaxin receptor 1 (Homo sapiens), sequence (Q9HBX9 whole entry, looked up): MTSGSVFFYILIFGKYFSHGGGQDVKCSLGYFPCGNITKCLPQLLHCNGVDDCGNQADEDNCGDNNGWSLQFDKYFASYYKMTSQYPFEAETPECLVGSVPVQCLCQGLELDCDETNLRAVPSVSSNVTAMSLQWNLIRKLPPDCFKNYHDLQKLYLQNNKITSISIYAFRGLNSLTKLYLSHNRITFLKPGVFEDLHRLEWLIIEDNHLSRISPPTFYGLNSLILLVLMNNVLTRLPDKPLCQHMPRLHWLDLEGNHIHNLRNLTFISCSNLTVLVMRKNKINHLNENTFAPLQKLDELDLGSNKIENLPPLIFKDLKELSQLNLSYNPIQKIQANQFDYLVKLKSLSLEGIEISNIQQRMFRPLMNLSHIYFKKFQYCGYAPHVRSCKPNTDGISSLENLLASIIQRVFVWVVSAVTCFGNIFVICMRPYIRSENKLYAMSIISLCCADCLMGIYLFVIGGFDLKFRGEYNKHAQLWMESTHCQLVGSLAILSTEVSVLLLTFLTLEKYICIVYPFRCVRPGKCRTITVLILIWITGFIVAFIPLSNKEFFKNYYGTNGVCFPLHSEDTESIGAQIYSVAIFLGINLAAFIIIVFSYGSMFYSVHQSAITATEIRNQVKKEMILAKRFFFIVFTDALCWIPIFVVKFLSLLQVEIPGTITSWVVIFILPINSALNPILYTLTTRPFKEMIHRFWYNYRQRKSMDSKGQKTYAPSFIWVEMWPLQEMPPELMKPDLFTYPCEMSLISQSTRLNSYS

Potency, inactive:
Cn1c(=O)c2c(SCC(=O)N3CCOCC3)nc(C3CC3)nc2n(C)c1=O, COc1ccccc1/C=C/c1nc(C#N)c(NC(C)c2ccccc2)o1 (stereo not given), Cc1cccc(N2CCN(C(=O)CCn3c(=O)c4cccn4c4cccnc43)CC2C)c1 (stereo not given), CCN(CC)c1ccc(C2C(C(N)=O)=C(C)Nc3nc(SCc4ccccc4)nn32)cc1 (stereo not given), O=C(CSc1nccn1-c1ccc(F)cc1)Nc1cccc2ccccc12, COc1ccc(CNC(=O)c2cc3c(=O)[nH]c4ccccc4c3s2)cc1, FC(F)(F)c1cc(Nc2nc3ccccc3c3nncn23)ccc1Cl, COc1ccc(-c2cn3c(n2)sc2cc(C(=O)Nc4ccccc4F)ccc23)cc1, CC1Cc2cc(S(=O)(=O)CCC(=O)Nc3ccc(F)c(Cl)c3)ccc2N1C(=O)C1CC1 (stereo not given), COc1ccccc1CCNC(=O)CSc1nnc2ccc(-c3cccnc3)nn12, CCN(CC)S(=O)(=O)c1ccc(C(=O)N=c2sc3cccc(OC)c3n2C)cc1, COc1ccc(C2=NC3(CCCCC3)N(CC(=O)Nc3ccc(C(C)C)cc3)C2=O)cc1, O=C(COc1ccc2c3c(c(=O)oc2c1)CCCC3)NCC(O)c1ccccc1 (stereo not given), Cc1c(Cl)cccc1NC(=O)Cn1cc(C(=O)c2cccs2)c2ccccc21, Cc1cc(C)c(/C=C/c2onc(C)c2S(=O)(=O)N2CCC(C(=O)Nc3ccc(Cl)cc3C)CC2)c(C)c1, COc1cccc(OCCn2c(-c3ccc(Br)cc3)nc3ccccc3c2=O)c1, CCOC(=O)N1CCc2c(sc(NCc3cccc(F)c3)c2C(=O)Nc2ccccc2OCC)C1, Cc1ccccc1CNC(=O)Cn1c(C)c2cnn(-c3ccccc3)c(=O)c2c1C, COc1cccc(-c2nnc3n(CCc4ccccc4)c(=O)c4ccccc4n23)c1O, O=C(CSc1nccn1Cc1ccc(F)cc1)NCc1ccccc1, COc1ccc(N2CCN(C(=O)CSCc3nc(-c4ccccc4Cl)oc3C)CC2)cc1, Brc1ccc2c(c1)NC(c1cccnc1)=NC(c1ccccc1)=N2, CCCSc1ncc(Cl)c(C(=O)Nc2sc3c(c2C(=O)NCCOC)CCCC3)n1, O=C(CCS(=O)(=O)c1ccc2c(c1)NC(=O)CO2)Nc1cccc(C(F)(F)F)c1, CN(Cc1ccccc1)C(=O)c1cn(C)c2ccc(S(=O)(=O)N3CCCCC3)cc2c1=O, CCc1cc2c(cc3c(=O)n(CC(=O)NCc4cccc(Cl)c4)nc(CC)n32)s1, CCc1ccc(CN(Cc2ccco2)C(=O)COc2ccc(Cl)c(C)c2)cc1, O=C(c1cccc(Br)c1)N1CCN(Cc2cc(=O)n3nc(-c4ccccc4)sc3n2)CC1, Cc1ccc(NC(=O)CSc2nnc3[nH]c(=O)cc(C)n23)cc1Cl, CCOc1ccc(C(=O)/C=C/c2cn(CC(O)CN3CCCCCC3)c3ccccc23)cc1 (stereo not given), COc1ccc(S(=O)(=O)NCc2cccn2Cc2cccc(C)c2)cc1Cl, CCc1cnc2c(c1SCC(=O)N1CCC(C)CC1)c(=O)n(C)c(=O)n2C, Cc1cccc(CSc2nc3ccncc3n2CC(=O)N(C)C2CCCCC2)c1, CCCCOc1ccc(CN2C(=O)C(=O)c3cc(Br)cc(C)c32)cc1OC, O=C(COc1ccccc1Cl)Nc1ccc2nc(SCC(=O)N3CCCC3)sc2c1, COC(=O)c1ccc(NC(=O)CCc2c(C)nc3c(c(C)nn3-c3ccc(C)cc3)c2C)cc1, Cc1ccc2oc(=O)c3cnn(CC(=O)NCc4ccccc4Cl)c3c2c1, CCCNC(=O)c1ccc2c(c1)ncn2-c1ccc(C)cc1C, COc1ccc(/C=C/c2nc(C#N)c(NCc3ccc(F)cc3)o2)cc1OC, Cc1cc(C)c(NC(=O)CN2C(=O)c3cccnc3Oc3ccc(Cl)cc32)c(C)c1, Cc1ccc(NC(=O)NC(C)c2c(-n3cccc3)sc(C)c2C)c(C)c1 (stereo not given), Cc1ccc(CNC(=O)CCc2c(C)nn(-c3ccc(N4CCCC4)nn3)c2C)cc1, Cc1ccc(-c2cnc(NCc3ccc(C(C)C)cc3)n2C)cc1, Cc1cccc(Nc2cc(C)nc(-n3nc(C)cc3C)n2)c1, Cc1ccc(-n2cnc3cc(C(=O)NCCC4=CCCCC4)ccc32)cc1Cl, Cc1ccc(-n2ncc3c(N4CCC(C(N)=O)CC4)ncnc32)cc1, CCOc1ccccc1CNC(=O)Nc1cn(CC(C)C)c(=O)c2ccccc12, Cc1ccc2oc3c(c(=O)c2c1)C(c1ccc(O)cc1)N(Cc1ccc2c(c1)OCO2)C3=O (stereo not given), COc1ccc(-c2nc(SCC(=O)N3CCCCC3C)n[nH]2)cc1 (stereo not given), CCOc1ccccc1C(=O)NCC(c1ccc(N(C)C)cc1)N1CCCC1 (stereo not given)
